# Measured values taken from PMC5540273 (PLoS ONE, 2017).
# Read-outs that look alike come from different tables or passages of the source.
# Assays:
# Conditions in all cases: n = 1
# PAK6 = test system: PAK6
# PAK7 = test system: PAK7
# PCTK1 = test system: T1, PCTK1
# T1 construct: gene CDK16
# PCTK2 = test system: T2, PCTK2
# T2 construct: gene CDK17
# PCTK3 = test system: T3, PCTK3
# T3 construct: gene CDK18
# PDGFRA = test system: PDGFRA
# PDGFRB = test system: PDGFRB
# PDPK1 = test system: PDPK1
# PFTAIRE2 = test system: PFTAIRE2
# PFTK1 = test system: T4, PFTK1
# T4 construct: gene CDK14
# PHKG1 = test system: PHKG1
# PHKG2 = test system: PHKG2
# PIK3C2B = test system: PIK3C2B
# PIK3C2G = test system: PIK3C2G
# PIK3CA = test system: PIK3CA
# PIK3CB = test system: PIK3CB
# PIK3CD = test system: PIK3CD
# PIK3CG = test system: PIK3CG
# PIK4CB = test system: T5, PIK4CB
# T5 construct: gene PI4KB
# PIKFYVE = test system: PIKFYVE
# [1] = concentration: 1 μM, replicates: in singlicate
# 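Note: KINOMEscan kinase panel screen.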
smiles,measurement,setting,value
Clc1cc(Cl)cc(Nc2ccnc(Nc3cc(Cl)cc(Cl)c3)n2)c1 [GSK175726],%Inh,PAK6; [1],9%
same,%Inh,PAK7; [1],10%
same,%Inh,PCTK1; [1],0%
same,%Inh,PCTK2; [1],19%
same,%Inh,PCTK3; [1],0%
same,%Inh,PDGFRA; [1],14%
same,%Inh,PDGFRB; [1],21%
same,%Inh,PDPK1; [1],19%
same,%Inh,PFTAIRE2; [1],2%
same,%Inh,PFTK1; [1],0%
same,%Inh,PHKG1; [1],0%
same,%Inh,PHKG2; [1],0%
same,%Inh,PIK3C2B; [1],6%
same,%Inh,PIK3C2G; [1],0%
same,%Inh,PIK3CA; [1],5%
same,%Inh,PIK3CB; [1],40%
same,%Inh,PIK3CD; [1],38%
same,%Inh,PIK3CG; [1],3%
same,%Inh,PIK4CB; [1],0%
same,%Inh,PIKFYVE; [1],1%
Cc1cc(NCC(c2ccccc2)c2ccccc2)nc(NCc2ccc(C(F)(F)F)cc2)n1 [GW497681],%Inh,PAK6; [1],0%
same,%Inh,PAK7; [1],0%
same,%Inh,PCTK1; [1],0%
same,%Inh,PCTK2; [1],13%
same,%Inh,PCTK3; [1],35%
same,%Inh,PDGFRA; [1],0%
same,%Inh,PDGFRB; [1],21%
same,%Inh,PDPK1; [1],0%
same,%Inh,PFTAIRE2; [1],13%
same,%Inh,PFTK1; [1],18%
same,%Inh,PHKG1; [1],0%
same,%Inh,PHKG2; [1],0%
same,%Inh,PIK3C2B; [1],0%
same,%Inh,PIK3C2G; [1],0%
same,%Inh,PIK3CA; [1],0%
same,%Inh,PIK3CB; [1],0%
same,%Inh,PIK3CD; [1],0%
same,%Inh,PIK3CG; [1],0%
same,%Inh,PIK4CB; [1],0%
same,%Inh,PIKFYVE; [1],0%
COc1ccc(C2=C(Nc3cccc(C(=O)O)c3)C(=O)NC2=O)cc1 [SB-390765],%Inh,PAK6; [1],0%
same,%Inh,PAK7; [1],0%
same,%Inh,PCTK1; [1],1%
same,%Inh,PCTK2; [1],8%
same,%Inh,PCTK3; [1],0%
same,%Inh,PDGFRA; [1],30%
same,%Inh,PDGFRB; [1],0%
same,%Inh,PDPK1; [1],21%
same,%Inh,PFTAIRE2; [1],24%
same,%Inh,PFTK1; [1],6%
same,%Inh,PHKG1; [1],0%
same,%Inh,PHKG2; [1],0%
same,%Inh,PIK3C2B; [1],23%
same,%Inh,PIK3C2G; [1],21%
same,%Inh,PIK3CA; [1],0%
same,%Inh,PIK3CB; [1],40%
same,%Inh,PIK3CD; [1],16%
same,%Inh,PIK3CG; [1],27%
same,%Inh,PIK4CB; [1],22%
same,%Inh,PIKFYVE; [1],0%
O=C(Nc1n[nH]c2cc(-c3cccc(F)c3F)ccc12)C1CC1 [SB-733894],%Inh,PAK6; [1],0%
same,%Inh,PAK7; [1],1%
same,%Inh,PCTK1; [1],0%
same,%Inh,PCTK2; [1],8%
same,%Inh,PCTK3; [1],5%
same,%Inh,PDGFRA; [1],23%
same,%Inh,PDGFRB; [1],51%
same,%Inh,PDPK1; [1],19%
same,%Inh,PFTAIRE2; [1],0%
same,%Inh,PFTK1; [1],0%
same,%Inh,PHKG1; [1],3%
same,%Inh,PHKG2; [1],25%
same,%Inh,PIK3C2B; [1],17%
same,%Inh,PIK3C2G; [1],15%
same,%Inh,PIK3CA; [1],0%
same,%Inh,PIK3CB; [1],0%
same,%Inh,PIK3CD; [1],0%
same,%Inh,PIK3CG; [1],19%
same,%Inh,PIK4CB; [1],8%
same,%Inh,PIKFYVE; [1],100%
Cc1cc(-c2ccc3c(c2)CC[C@@H](N[C@@H](C)c2ccccc2)C3)cnc1N.Cl [GW412617],%Inh,PAK6; [1],5%
same,%Inh,PAK7; [1],15%
same,%Inh,PCTK1; [1],6%
same,%Inh,PCTK2; [1],0%
same,%Inh,PCTK3; [1],0%
same,%Inh,PDGFRA; [1],0%
same,%Inh,PDGFRB; [1],75%
same,%Inh,PDPK1; [1],22%
same,%Inh,PFTAIRE2; [1],6%
same,%Inh,PFTK1; [1],0%
same,%Inh,PHKG1; [1],21%
same,%Inh,PHKG2; [1],3%
same,%Inh,PIK3C2B; [1],0%
same,%Inh,PIK3C2G; [1],0%
same,%Inh,PIK3CA; [1],1%
same,%Inh,PIK3CB; [1],0%
same,%Inh,PIK3CD; [1],0%
same,%Inh,PIK3CG; [1],0%
same,%Inh,PIK4CB; [1],1%
same,%Inh,PIKFYVE; [1],0%
Cc1ccc(NC(=O)Nc2cccc(C(F)(F)F)c2)cc1 [GSK955403],%Inh,PAK6; 1 µM,36%
same,%Inh,PAK7; 1 µM,1%
same,%Inh,PCTK1; 1 µM,0%
same,%Inh,PCTK2; 1 µM,2%
same,%Inh,PCTK3; 1 µM,0%
same,%Inh,PDGFRA; 1 µM,0%
same,%Inh,PDGFRB; 1 µM,45%
same,%Inh,PDPK1; 1 µM,14%
same,%Inh,PFTAIRE2; 1 µM,1%
same,%Inh,PFTK1; 1 µM,5%
same,%Inh,PHKG1; 1 µM,12%
same,%Inh,PHKG2; 1 µM,15%
same,%Inh,PIK3C2B; 1 µM,1%
same,%Inh,PIK3C2G; 1 µM,36%
same,%Inh,PIK3CA; 1 µM,5%
same,%Inh,PIK3CB; 1 µM,0%
same,%Inh,PIK3CD; 1 µM,0%
same,%Inh,PIK3CG; 1 µM,9%
same,%Inh,PIK4CB; 1 µM,0%
same,%Inh,PIKFYVE; 1 µM,0%
Cc1cccc(-c2nc(Nc3cccc(C(N)=O)c3)c3ccccc3n2)n1 [GW876019],%Inh,PAK6; [1],0%
same,%Inh,PAK7; [1],0%
same,%Inh,PCTK1; [1],0%
same,%Inh,PCTK2; [1],0%
same,%Inh,PCTK3; [1],0%
same,%Inh,PDGFRA; [1],0%
same,%Inh,PDGFRB; [1],5%
same,%Inh,PDPK1; [1],0%
same,%Inh,PFTAIRE2; [1],20%
same,%Inh,PFTK1; [1],0%
same,%Inh,PHKG1; [1],0%
same,%Inh,PHKG2; [1],8%
same,%Inh,PIK3C2B; [1],0%
same,%Inh,PIK3C2G; [1],44%
same,%Inh,PIK3CA; [1],0%
same,%Inh,PIK3CB; [1],0%
same,%Inh,PIK3CD; [1],48%
same,%Inh,PIK3CG; [1],0%
same,%Inh,PIK4CB; [1],0%
same,%Inh,PIKFYVE; [1],16%
